Screening results as filed in PubChem.
YB-1 expr inh = inhibitors of YB-1 gene expression, primary screen, cell-based, fluorescence; U2OS, qRT-PCR YB-1 vs CDIP delta delta Cp, 16 h; active compounds read high; zero = DMSO, each unit about twofold; delta delta Cp (YB-1 minus CDIP) (test concentration not listed); 30,000 compounds, 0.37% hits; AID 434959, 2010;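 active = delta delta Cp rounded down to an integer at or above 3, about 3 SD of DMSO wells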;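 also: higher means less YB-1 transcript or more CDIP transcript relative to DMSO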
ROS inducer = ROS inducers in U2OS cancer cells, primary screen, cell-based, H2DCF-DA fluorescence; ROS induction (% of piperlongumine), % at 10 µM; 46,000 compounds, 2% hits; U2OS ROS induction; AID 624156, 2012; in the data active = ROS induction above about 79%, passing the limit was not always enough;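 also: 0% = DMSO vehicle median and 100% = reference compound median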
PD-1 reversal = activators reversing PD-1 mediated T-cell inhibition, primary screen, luminescence, primary human CD4 T cells, PD-L1 beads; CellTiter-Glo 96 h; activation, % (no concentration beside the values); 29,000 tested, under 10 active; AID 2316, 2010; call rule not given here;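 also: 0% = median vehicle wells and 100% = positive control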
* hit, by the source's call; x = no result given. An excerpt weighted towards active compounds, which were near 2.1% of everything screened.

SMILES	YB-1 expr inh	ROS inducer	PD-1 reversal
Cc1ccc(N(CC(N)=O)S(=O)(=O)c2ccc(Cl)cc2)cc1C	x	53	-4
C[C@H](CO)N1C[C@H](C)[C@H](CN(C)C(=O)NC2CCCC2)Oc2ncc(-c3cccc(C(F)(F)F)c3)cc2C1=O	-0.28	122*	x
Cc1ccc(S(=O)(=O)N(C)C[C@H]2Oc3ccc(NC(=O)Nc4ccccc4)cc3CC(=O)N([C@@H](C)CO)C[C@@H]2C)cc1	-0.33	123*	-2
CCc1ccc(OCC(=O)Nc2cc(OC)ccc2OC)c(Br)c1	x	19	-1
C[C@@H]1CN([C@@H](C)CO)C(=O)CCCn2nncc2CO[C@@H]1CN(C)C(=O)Nc1ccc(N2CCCCC2)cc1	-0.14	83*	x
COc1cc(Cl)c(/C=N\NC(=O)CCCCC(=O)NO)c(Cl)c1OC	-0.5	-7	x
COC(=O)c1ccccc1NC(=O)C(C)NS(=O)(=O)c1ccc(Cl)cc1 (stereo not drawn)	x	-2	0
Cc1cc(C(=O)Nc2cccc3c2O[C@H](CN(C)Cc2ccc(-c4ccccc4)cc2)[C@@H](C)CN([C@@H](C)CO)C3=O)n(C)n1	-0.35	214*	1
COc1ccc(S(=O)(=O)Nc2cccc3c2O[C@@H](CN(C)Cc2ccc(-c4ccccc4)cc2)[C@@H](C)CN([C@@H](C)CO)C3=O)cc1	-0.52	47	0
C=C1C(=O)O[C@H]2[C@H]1[C@@H](OC(=O)/C(C)=C/C)C(OC(C)=O)/C(C(=O)OC)=C\CC[C@@]1(C)O[C@H]21 (stereo partly drawn)	-0.27	32	-12
Cc1cc(/C=C2/SC(=O)N(C(C)C)C2=O)c(C)n1-c1ccncc1	9.6*	13	-1
CCc1cccc(OCC(=O)Nc2ccc(S(=O)(=O)Nc3nccs3)cc2)c1	x	4	x
Cc1noc(C)c1S(=O)(=O)Nc1cccc2c1O[C@@H](CN(C)Cc1ccc(-c3ccccc3)cc1)[C@@H](C)CN([C@@H](C)CO)C2=O	0.16	-1	1
C=C1C(=O)O[C@H]2[C@H]1C[C@H](OC(=O)/C(C)=C\C)/C(C)=C\CC[C@@]1(C)O[C@@H]21	-0.29	139*	-15
Cc1cccc(OCCNC(=O)c2cccnc2)c1	x	-11	x
O=c1n(CCCN2CCN(c3cccc(Cl)c3)CC2)nc2ccccn12	-0.52	-1	x
C[C@H](CO)N1C[C@H](C)[C@@H](CN(C)Cc2ccc(-c3ccccc3)cc2)Oc2c(NS(=O)(=O)c3cccs3)cccc2C1=O	0.27	89*	2
Cc1nn(CCCC(=O)N2CCCC2)c(=O)c2c1sc1ccccc12	x	8	x
C[C@H](CO)N1C[C@H](C)[C@H](CN(C)C(=O)NC2CCCCC2)Oc2ncc(/C=C/c3ccccc3)cc2C1=O	-0.64	109*	x
CN1C(=O)C(O)(CC(=O)c2ccco2)c2cc(Cl)ccc21 (stereo not drawn)	x	-2	1
Cc1ccc(Oc2coc3cc(OCC(=O)N4CCCCC4)ccc3c2=O)cc1	x	-3	x
CCCN1C(=O)C2(c3ccccc31)c1c(oc3ccccc3c1=O)C(=O)N2CCOC (stereo not drawn)	x	-4	x
Cc1c(CCNC2=CC(=O)OC23CCCCC3)c2ccccc2n1C	x	-10	x
C=CCN1C(=O)[C@@]2(O[C@@H](CCO)[C@H]([Si](C)(C)c3ccc(OC)cc3)[C@H]2C)c2cc(I)ccc21	0.2	94*	x
CC1CN(C2=NC(=O)/C(=C/c3ccccc3)S2)CC(C)O1 (stereo not drawn)	0.56	21	0
SMILES	YB-1 expr inh	ROS inducer	PD-1 reversal
CC(C(=O)Nc1cccnc1)N(c1ccc(Oc2ccccc2)cc1)S(C)(=O)=O (stereo not drawn)	x	-8	0
O=C(NCc1cccnc1)c1cnn2c(C(F)(F)F)cc(-c3ccccc3)nc12	x	x	-7
Cc1nc2c(C(=O)NCc3ccc4c(c3)OCO4)cnn2c(C)c1Cc1c(F)cccc1Cl	x	12	x
COC(=O)COc1cccc(NC(=O)c2cc(OC)cc(OC)c2)c1	x	108*	0
COc1cccc(CN(C)C[C@H]2OCc3cnnn3CCCC(=O)N([C@@H](C)CO)C[C@H]2C)c1	0.62	125*	x
C[C@@H]1CN([C@@H](C)CO)C(=O)c2cccc(NC(=O)CCCCCC(=O)Nc3ccccc3N)c2O[C@H]1CN(C)Cc1ccc(Cl)c(Cl)c1	-0.024	154*	-3
C[C@@H]1CN([C@@H](C)CO)C(=O)c2cc(NC(=O)C3CC3)ccc2O[C@@H]1CN(C)C(=O)Nc1ccc(C(F)(F)F)cc1	0.34	80*	-3
CCN(Cc1ccccc1)C(=O)C(C)Oc1ccccc1 (stereo not drawn)	x	1	x
C[C@@H]1CN([C@@H](C)CO)C(=O)c2cccc(N(C)C)c2O[C@@H]1CN(C)Cc1ccc2c(c1)OCO2	12*	-7	1
C=CCSc1nnc2n(-c3ccccc3)c(=O)c3c(C)c(C)sc3n12	x	65	x
CCOC(=O)N1CCC(NC(=O)c2c(C)nn(-c3ccccc3)c2-n2cccc2)CC1	x	30	x
COc1ccc(S(=O)(=O)Nc2ccc3c(c2)C(=O)N([C@H](C)CO)C[C@H](C)[C@@H](CN(C)S(C)(=O)=O)O3)cc1	16*	2	1
COc1ccccc1/C=C/C(=O)N1CCCC(c2ccccc2)C1 (stereo not drawn)	x	9	x
C=C[C@]1(C)C[C@H](O)[C@H]2C(=C)C(=O)O[C@@H]2[C@H]1C(=C)CO	0.56	15	-1
C[C@@H]1CN([C@@H](C)CO)C(=O)c2cc(NC(=O)C3CC3)ccc2O[C@H]1CN(C)C(=O)NC1CCCCC1	21*	13	x
O=C(CCCCC(=O)N/N=C/c1c(O)ccc2ccccc12)NO	0.56	-8	x
Nc1nnnn1CC(=O)N(Cc1ccco1)C1(C(=O)Nc2ccccc2)CCCCC1	x	-2	x
